Pf Dd2 growth: inhibitors of Plasmodium falciparum Dd2 growth; P. falciparum Dd2 growth, SYBR Green, 72 h; Potency, µM (doses to about 28.9 µM), actives largely listed as inhibitors; 120,000 compounds, 4.3% hits; AID 1347417; active means well fitted inhibition curve with a large enough effect; further: nearly all actives have a fitted effect of over 65% in size
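Readout: SYBR Green fluorescence, 485 nm excitation, 535 nm emission, after ~16 h lysis at 37C. Before that, Dd2-infected red cells (2.5% hematocrit) grew 72 h with compound, 29 uM top final concentration.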
Of the large screens only hits and unclear results are named; the others gave an inactive call. This excerpt belongs to a sample that is enriched for hits.

COc1cccc(-c2cc(C3CCN(C(=O)Nc4cccc(SC)c4)CC3)[nH]n2)c1	none
O=C(c1c(O)cccc1O)N1CCOC(C(F)(F)F)C1 (stereo not given)	none
COc1ccc(NC(=O)CN2C(=O)NC3(CCC(C(C)(C)C)CC3)C2=O)cc1 (stereo not given)	none
COc1ccc(NC(=O)[C@@H]2C[C@@H](c3ccc(F)cc3)N([S+](=O)([O-])c3ccccc3)C2)cn1	none
O=C(N[C@H]1C[C@H]2C(=O)Nc3ccccc3C(=O)N2C1)c1cccnc1	none
Cc1nn(-c2ccc(C(F)(F)F)cc2)c(C)c1[C@@H]1C=C[C@@H](NC(=O)CSCC(=O)O)C1	none
O=C(Nc1ccccc1)Nc1ccc([C@H]2OCC(=O)N(Cc3ccccc3)[C@@H]2CO)cc1	none
CCOc1ccc(NC(=O)c2ccc(-c3ccccc3)s2)cc1	none
CN1CCC2(Cc3ccccc3CN([S+](C)(=O)[O-])C2)C1 (stereo not given)	none
CC1CCN([C@@H]2[C@H](O)[C@H](CO)O[C@@H]2CNC(=O)c2cccc(F)c2)CC1	none
CCOC(=O)c1c(C)oc2nc(C)nc(N(C)Cc3ccccc3)c12	Pf Dd2 growth 13µM
Cc1ccc(S(=O)(=O)N2CCCC(Cn3c(C)nc4cccnc43)C2)cc1 (stereo not given)	none
Cc1cccc(-c2nc3c4ccccc4nc(NCc4ccc(Cl)cc4)n3n2)c1	none
CCOC(=O)C1CCN(Cc2ccccc2OCC(O)CN(C)C2CCCCC2)CC1 (stereo not given)	Pf Dd2 growth 10µM
COCc1cc(C[C@@H]2C[C@H](NCC3CC3)C2(C)C)no1	none
CN1CCN(c2cc(=O)c3ccnc(-c4cccc(CO)c4)c3o2)CC1	none
CC(C)(C)c1ccc(OCc2nc3ccccc3n2CCOc2ccccc2)cc1	none
O=C(NCC1(COc2cccnc2)C[C@@H](O)[C@@H](O)C1)c1cccnc1 (stereo not given in full)	none
O=C(CSc1nc2c([nH]c3ccccc32)c(=O)n1-c1ccc(Cl)cc1)NC1CCCCC1	Pf Dd2 growth 12.6µM
COCCNC(=O)c1ccc2c(c1)N(C)C(CC(=O)Nc1ccc[nH]c1=O)CO2 (stereo not given)	none
CCc1ccc(OCC(=O)NCC(c2ccc(OC)cc2)N2CCOCC2)cc1 (stereo not given)	Pf Dd2 growth 3.16µM
CC1(C)CN(C(=O)C2CCN(C(=O)C3CCCC3)CC2)CC1(C)O (stereo not given)	none
Cc1cc(C)n(-c2ccc(F)cc2CN2CCC3(CC2)COC(=O)O3)n1	none
O=C(CC1=CCCCC1)NC1CCc2n[nH]c(=O)n2CC1 (stereo not given)	none
NS(=O)(=O)c1ccc(CCNC(=O)c2cc3n(n2)CC(c2ccc(Cl)cc2)OC3)cc1 (stereo not given)	none
COc1ccc(S(N)(=O)=O)cc1C(=O)N1CCC2(CCCN(C)C2=O)C1 (stereo not given)	none
Cc1cc2nc3n(c(=O)c2n1CC(=O)N1CCN(c2ccccc2F)CC1)CCCCC3	none
CCc1nc2c(c(-c3ccc(Cl)cc3)n1)CN(C(=O)Nc1ccccc1)CC2	Pf Dd2 growth 11.2µM
CCn1ncc(N2CCCC(CC(=O)NCCC3=CCCCC3)C2)cc1=O (stereo not given)	none
Cc1ncc(CO)c2c1Oc1nc(-c3ccccc3F)nc(SCC(=O)N3CCCCC3)c1C2	none
CCc1nc2c(c(-c3ccc(Cl)cc3)n1)CCN(Cc1ccnn1C)CC2	none
CCOc1ccc(NC(=O)Cn2c(C)cc3nc4n(c(=O)c32)CCC4)cc1	none
COCCNC(=O)[C@@H]1CCC[C@@H](NC(=O)c2cc(C)on2)CN(C)C(=O)C1	none
COc1cccc(-c2cc(C(=O)Nc3ccc(F)cc3)[nH]n2)c1	Pf Dd2 growth 2.5µM
CCOC(=O)c1c(NC(=O)COc2ccccc2)sc(C(C)=O)c1C	none
O=C(NC1CCCCC1)C1(CCO)CCN(c2ncccn2)C1 (stereo not given)	none
O=C(NCc1ccc(F)cc1)c1cc(-c2cnccc2Cl)c2cccn2n1	Pf Dd2 growth 8.9µM
CNC(=O)[C@@H]1C[C@H](Oc2cccnc2)CN1C(=O)CCCc1ccccc1	none
COc1ccc(CN2CCc3oc(C)c(C(=O)NC4CCN(C)CC4)c3C2)cc1	Pf Dd2 growth 10µM
COc1ccc(-c2nnc(C[C@@H]3C[C@@H](C(C)C)[C@H](CN4CCN(C)CC4)C=C3C)o2)cc1	none
COc1cccc(NC(=O)NC[C@@H]2C=C(C)[C@H](CC(=O)N3CCN(c4ccccn4)CC3)C[C@H]2C(C)C)c1	Pf Dd2 growth 13µM
Cc1cccnc1CNC(=O)[C@H]1C[C@@H](C(=O)O)N(C)[C@H]1c1cccc(Cl)c1	none
Cc1cnc(CNCC2(O)CNCCOC2)cn1 (stereo not given)	none
O=C(C[C@@H]1C[C@H]2O[C@H](CNCc3ccncc3F)[C@@H](O)[C@H]2O1)N1CCOCC1	none
O=C(NCc1nnc2c(-c3nc(C4CC4)no3)cccn12)c1cc(F)ccc1F	none
COc1cccc(N2C(=O)NC(=NC3CCCC3)C23CCN([S+](=O)([O-])c2ccccc2)C3)c1 (stereo not given)	none
COc1ccc(-c2cc(C[C@H]3CNCC[C@H]3CC(=O)N3CCC(Cc4ccccc4)CC3)no2)cc1	Pf Dd2 growth 7.9µM
Clc1ccc(C2Cn3nnc(-c4noc(-c5ccc6c(c5)OCO6)n4)c3CO2)cc1 (stereo not given)	none
COc1ccccc1-c1nc(C(=O)NCc2cccs2)n2ccccc12	none
O=C(Cc1c[nH]c2ncc(-c3cccc(Cl)c3)cc12)NCc1cccnc1	Pf Dd2 growth 4.5µM
CC(C)NC(=O)c1ccc(Cn2ccn3nc4c(c3c2=O)CCCC4)cc1	none
COc1ccc(C(=O)NCCc2noc(-c3ccncc3)n2)cn1	Pf Dd2 growth 2.51µM
COc1ccc(C(=O)N2CCc3nc(C)nc(-c4ccc(OC)cc4)c3C2)cc1	none
COc1ccccc1-c1cc(C(=O)NCCc2ccc(Cl)cc2)c2cnn(C)c2n1	none
CCOC(=O)c1cc(-c2ccccc2)n(-c2cccc(C(=O)N(CC)c3ccccc3)c2)c1C	none
COc1ccc(C2=NN(CC(=O)NCc3ccccc3Cl)C(=O)CC2)cc1	none
CCN1CCN(C(=O)c2ccc3c(c2)N(Cc2ccc(Cl)cc2)C(=O)c2ccccc2S3=O)CC1 (stereo not given)	Pf Dd2 growth 0.501µM
CCc1noc(-c2cn(C3CCN(C(=O)c4cc(Cl)ccc4OC)CC3)nn2)n1	none
O=C(NCc1ccc(F)cc1)c1nc(-c2ccccc2)c2cnccn12	Pf Dd2 growth 3.98µM
COc1ccc(CCNC(=O)[C@H]2CCC[C@H]2NC(=O)c2ccncc2)cc1OC	none
O=C(CC1CNCCO1)N1CCN(C(=O)c2ccccc2)CC1 (stereo not given)	none
Cc1nn(-c2ccccc2)c(C)c1[C@@H]1C=C[C@@H](NCc2cccc(C#N)c2)C1	none
O=C(c1ccc2c(c1)N(Cc1ccccc1F)C(=O)c1ccccc1S2=O)N1CCC(Cc2ccccc2)CC1 (stereo not given)	none
COc1ccc(NC(=O)c2c(OC)cc(=O)n3c2CCCC3)c(OC)c1	none
COc1ccccc1-c1nnc2n1C(C(=O)N(C)C)CC2 (stereo not given)	none
COCc1noc([C@@H]2CN(C(=O)CCc3c[nH]c4ccccc34)C[C@H]2C(N)=O)n1	none
CCOC(=O)C1=C(C)N=C2SC=C(CC(=O)NCC3CCCO3)N2C1c1ccc(Cl)cc1 (stereo not given)	Pf Dd2 growth 2.2µM
CCc1nc(-c2c3n(c(=O)n(CC(=O)Nc4cc(C)cc(C)c4)c2=O)CCCC3)no1	none
CCCn1cc(S(=O)(=O)c2cc(C)ccc2C)c(=O)c2cc(F)c(N3CCOCC3)cc21	none
CCC(=O)N1Cc2ccccc2CC2(CCN(Cc3ccncc3)C2)C1 (stereo not given)	none
O=C1NC(=NC2CCCC2)C2(CCN(Cc3ccc(F)cc3)C2)N1c1cc(F)cc(F)c1 (stereo not given)	Pf Dd2 growth 2µM
Cc1cc2c(n1-c1ccc(C(=O)NCCc3ccccc3)cc1)CCC(C)C2 (stereo not given)	none
COCCN1CCNc2nc(COc3ccccc3OC(F)(F)F)n(Cc3ccccc3)c2C1=O	none
CCC(Sc1nc2cc(OC)c(OC)cc2c2nc(-c3ccccc3)nn12)C(=O)Nc1cccc(C)c1 (stereo not given)	none
COc1ccccc1-c1cc(C(=O)N2CCCC2)nc2c1cnn2C	none
